# PubChem BioAssay AID651995 (Sanford-Burnham Center for Chemical Genomics, 2013)
# Hit rate of the full screen: of about 2,500 compounds, about 480 (19%) were called active. Only a sample is shown. A number with no mark means an inactive call.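 The calls were made as follows: active = mean inhibition above about 25% (limit read from the data); inactive = the rest.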
# Experiment: inhibitors of Wnt3a-driven luciferase in Wnt-LIGHT cells – cell-based, luminescence, single concentration, counter-screen for Gli-SUFU antagonist project, confirmation (AID 651995)
# Conditions: Wnt3a-driven luciferase reporter, at 6.25 µM, active compounds read high
row,Structure (SMILES),inhibition
1,CC(=O)Nc1ccc(NC(=O)c2ccc3c(c2)C(=O)N(c2ccccc2C)C3=O)cc1,3.62%
2,CCCOc1ccc(Cc2c(Cl)nc(SC)nc2NC)cc1,26.9% (active)
3,C=CCn1c(SCC(=O)CC(=O)OCC)nc2cc(C(=O)N3CCC(C(N)=O)CC3)ccc2c1=O,-31.2%
4,CCN(CC)CCNC(=O)c1ccc(NC(=O)c2cc(-c3ccncc3)nc3ccccc23)cc1,-2.49%
5,COc1ccc(OC)c(/C=N/NC(=O)c2ccc[n+](CC(=O)c3ccccc3)c2)c1,2.64%
6,Cc1ccc(C(=O)C[n+]2cc(-c3ccccc3)n3c2CCCCC3)cc1,-0.91%
7,CC(C)c1ccc(OCC(O)CN2CCN(c3ccccn3)CC2)cc1 (stereo not given),-70.7%
8,CSc1ncccc1C(=O)Nc1nc2ccc(F)cc2s1,81.3% (active)
9,Cc1cc(C)c(SCCc2ccncc2)c(C)c1,32% (active)
10,Cc1ccc(C)c(S(=O)(=O)N2CCN(c3ncnc4sccc34)CC2)c1,11.2%
11,CCC(Cc1ccccc1)NC(=O)C1CCCCC1 (stereo not given),-4.89%
12,CCCCNc1nc2c(c(=O)n(C)c(=O)n2C)n1Cc1cccc(OC)c1,36.1% (active)
13,O=C(c1cc(Cl)cc(Cl)c1)N1CCC(=O)N(C(COCc2ccccc2)Cc2ccccc2)CC1 (stereo not given),-8.85%
14,CC(C)Oc1ccc(/C=N/NC(=O)c2nnn(-c3nonc3N)c2CN(C)C2CCCCC2)cc1,-59.5%
15,COC(=O)c1ccc(CSc2nnc(N)s2)o1,-4.51%
16,Cc1ccc(NC(=O)CN(C)CC(=O)Nc2cccc(F)c2)cc1[N+](=O)[O-],36.3% (active)
17,O=c1c2ccccc2nc2n1C(CSCc1cccc(C(F)(F)F)c1)CS2 (stereo not given),24.2%
18,CCOc1ccc(-n2c(O)c(/C=N/Nc3nc(C)cc(C)n3)c3ccccc3c2=O)cc1,16.1%
19,COCCn1c(CN2CCC(Cc3ccccc3)CC2)nc2c1c(=O)n(C)c(=O)n2C,16.5%
20,CNc1nnc(-c2ccco2)s1,-3.08%
21,Cc1ccc(NC(=S)Nc2ccc(F)cc2)cc1,-8.22%
22,CN(C)c1cc[n+](Cc2ccccc2)cc1,12.4%

row,Structure (SMILES),inhibition
1,CC(C)OCC(O)CN1CCN(C(c2ccccc2)c2ccccc2)CC1 (stereo not given),-21.2%
2,Cc1nonc1C1CCCN1C(=O)c1cc(COc2cccc(C(F)(F)F)c2)on1 (stereo not given),-42%
3,CC(C)(CNC(=O)c1ccc(Cl)c(S(=O)(=O)N2CCc3ccccc3C2)c1)N1CCOCC1,-21.4%
4,Cc1ccc(S(=O)(=O)NC(C)C(=O)Nc2ccccc2C(=O)N2CCCC2)cc1 (stereo not given),-22.3%
5,CC1(C)CC2CC(C)(CN2c2ncnc3ccc(Br)cc23)C1 (stereo not given),19%
6,CN(C)CCSc1nc(N)c2c3c(sc2n1)COC(C)(C)C3,-37.2%
7,C/C(=N\NC(=O)Cc1ccc(Cl)cc1)c1ccccn1,48.9% (active)
8,O=C(C[C@H]1C/C=C\C[C@@H](NC(=O)OCC2c3ccccc3-c3ccccc32)C(=O)O[C@@H](c2ccccc2)CNC1=O)N[C@H](CO)Cc1ccccc1,-44.6%
9,COc1ccc(C(=O)NC2CCCc3c2cnn3-c2cccc(C)c2C)c(OC)n1 (stereo not given),24.6%
10,CC(C)(C)c1ccc(Oc2ccc(N)cc2)cc1,106% (active)
11,CCOC(=O)c1ccc(NC(=O)Cn2cnc3cc(C)c(C)cc32)cc1,-27.9%
12,Cc1ccccc1C(=O)NC(=S)Nc1ccc(N2CCN(C(=O)c3ccccc3)CC2)cc1,41.2% (active)
13,Nc1ccc(C(=O)N2CCN(S(=O)(=O)c3ccc(Cl)cc3)CC2)cc1[N+](=O)[O-],-13.1%
14,CN1C(CC(=O)Nc2ccc(Br)cc2)c2ccccc2CC1(C)C (stereo not given),-37.9%
15,Cc1ccc(-c2nc3c(cnn3-c3ccccc3)c(=O)o2)cc1,4.18%
16,CCc1ccc(C2C(C#N)=C(N)N(N3CCOCC3)C3=C2C(=O)CC(C)(C)C3)s1 (stereo not given),-28.8%
17,COc1ccc(Cn2c(-c3ccc(Cl)cc3)c[n+]3ccccc23)cc1,-74.3%
18,CC(=O)N1CCCc2cc(S(=O)(=O)N3CCCC(C(=O)N4CCN(c5cccc(Cl)c5)CC4)C3)ccc21 (stereo not given),29.8% (active)
19,O=C(CN1CCN(S(=O)(=O)c2cc(Cl)ccc2Cl)CC1)c1ccc(O)c(O)c1,73.7% (active)
20,O=C(O)c1ccc(N/N=C/c2ccc3ncccc3c2)cc1,95% (active)
21,Cc1cc(C(=O)CSc2nc(N)cc(=O)[nH]2)c(C)n1-c1cccc(F)c1,-15.5%
22,CCN(CCO)C(=S)Nc1cc(C(=O)OC)ccc1C(=O)OC,-4.1%

row,Structure (SMILES),inhibition
1,COc1cc(C(=O)OC2CCOC2=O)c([N+](=O)[O-])cc1OC (stereo not given),1.38%
2,COc1ccc2nc(SCC(=O)Nc3c(C)cc(C)cc3C)[nH]c2c1,-15%
3,CCc1c(C)nc2cc(C)[nH]n2c1=O,-9.69%
4,COc1ccccc1C1C2=C(COC2=O)Nc2cc3c(cc21)OCO3 (stereo not given),-30.9%
5,O=C(Nc1nc2ccc([N+](=O)[O-])cc2s1)c1ccc(S(=O)(=O)N2CCCc3ccccc32)cc1,65.8% (active)
6,O=C1C=C(c2ccnc3cc(Cl)ccc23)C[C@@H](c2ccc3c(c2)OCO3)C1,27.6% (active)
7,CC(=O)Nc1cccc(OCC(=O)/C=C2\N(C)c3ccccc3C2(C)C)c1,-13.7%
8,CC(C)C(=O)Nc1nnc(SCC(=O)N2C(C)CCCC2C)s1 (stereo not given),-26.6%
9,COc1ccc(OC)c(Cc2cnc3nc(N)nc(N)c3c2C)c1,14.4%
10,Cc1ccc(S(=O)(=O)N(Cc2cc3ccccc3[nH]c2=O)CC2CCCO2)cc1 (stereo not given),1.8%
11,COc1cc(C(=O)OC(C)C(=O)NCC2CCCCC2)cc(NC(=O)c2ccco2)c1OC (stereo not given),-76.6%
12,O=C1/C(=C\c2cccnc2)CN(Cc2ccccc2)C/C1=C\c1cccnc1,-9.32%
13,CCC1CCCCN1CCCNC(=O)Cn1nc(-c2ccccc2)ccc1=O (stereo not given),12.7%
14,Cc1onc(-c2ccccc2)c1C(=O)Nc1ccccc1C#N,-19.9%
15,CN(NC(=O)c1ccccc1F)c1nc(C(F)(F)F)nc2ccccc12,-20%
16,COc1ccc(C(=O)NCc2nnc(SCCOc3ccccc3)n2C)cc1,-33.1%
17,O=C(O)CCCn1cc(NC(=O)COc2cccc(Cl)c2)cn1,6.24%
18,CC(=O)/C(=N\Nc1ccc(Cl)cc1Cl)Sc1cccc2cccnc12,-140%
19,Cc1cc(NC(=O)c2cccc(N3C(=O)CCC3=O)c2)no1,66% (active)
20,Cc1cccc(NS(=O)(=O)c2ccc(-c3cnc(C4CC4)o3)cc2)c1,-40.9%
21,O=C(Cn1cc(C(=O)C2CC2)c2ccccc21)Nc1ccccc1Cl,26.6% (active)
22,COC(=O)c1ccccc1NC(=O)C1(S(=O)(=O)c2ccc(Cl)cc2)CC1,-1.78%

row,Structure (SMILES),inhibition
1,COc1ccc(Cc2nnc(N/N=C/c3ccccc3O)[nH]c2=O)cc1OC,59.9% (active)
2,O=C(Nc1cc2c3c(c1)C1CCCC1CN3CC1CCCC21)c1ccc([N+](=O)[O-])cc1 (stereo not given),-20.4%
3,Cc1cc2[nH]ncc2cc1NC(=S)NC(=O)c1ccccc1,-34.9%
4,CCN(CC)S(=O)(=O)c1ccc(Cl)c(C(=O)NC(C)C(c2cccs2)N2CCCC2)c1 (stereo not given),-35.1%
5,CNc1ccc(SC#N)cc1,-9.54%
6,COc1ccc(/C=N/N=C2/C(=O)Nc3ccccc32)cc1O,-23.9%
7,NC(N)=Nc1nc(-c2ccccc2)c2cc(Cl)ccc2n1,-5.22%
8,Cc1ccc(O)c(NC(=O)COc2cc(C)ccc2C)c1,-3.69%
9,CCCc1nc(N)nc2c1C(=O)CC(C)(C)C2,9.89%
10,CC(=O)OCCC(C)C,-9.39%
11,CCn1c(SCc2ccccc2)nc2cc(OC)c(OC)cc2c1=O,-22.5%
12,O=C(Nc1ccnn1C1CCN(C/C=C/c2ccc(F)cc2)CC1)C1CCCC1,-63.4%
13,NS(=O)(=O)c1ccc(CCNC(=O)CCCn2c(SCC(=O)N3CCCC3)nc3ccsc3c2=O)cc1,-9.95%
14,COC(=O)Cc1[nH]n(-c2nc3ccccc3s2)c(=O)c1C(C)=Nc1ccc(OC)cc1,104% (active)
15,O=C(CN1C(=O)c2ccccc2S1(=O)=O)N1CCc2ccccc21,72.4% (active)
16,Cc1cccc2nc(CSc3nc4[nH]ncc4c(=O)n3-c3cccc(Cl)c3)cc(=O)n12,33.2% (active)
17,Cn1c(=O)c2c(nc(NCCc3ccccc3)n2Cc2ccccc2)n(C)c1=O,-9.98%
18,COc1cccc(-n2cc(C(=O)O)c3ccccc3c2=O)c1,20.7%
19,COc1ccc(NC(=O)[C@H](NC(=O)[C@@H]2Cc3ccccc3CN2)c2ccccc2)cc1,-2.11%
20,CC[n+]1c(C)n(-c2ccccc2)c2ccc(NC(C)=O)cc21,43.4% (active)
21,CCOc1ccc(-n2c(O)c(/C=N/c3ccnn3Cc3ccncc3)c3ccccc3c2=O)cc1,-8.8%
22,COc1ccccc1/C=C/CN1CCC(CO)(Cc2ccccc2)CC1,3.26%

row,Structure (SMILES),inhibition
1,C/C(=N\Nc1ccc(Cl)nn1)c1ccccc1O,-26.7%
2,CCCCC(=O)NC(c1ccc(OC)c(OC)c1)c1ccc2cccnc2c1O (stereo not given),53.4% (active)
3,COc1cccc2cc(C(N)=O)/c(=N\NC(=O)c3ccccc3)oc12,-3.11%
4,Cc1ccsc1C(=O)OCC(=O)c1cc(C)n(CC2CCCO2)c1C (stereo not given),104% (active)
5,C=CCNC(=S)/N=c1/ccccn1Cc1ccccc1,-4.94%
6,CCNC(=S)N(CCN(CC)CC)Cc1cc2cc3c(cc2[nH]c1=O)OCO3,-0.1%
7,CC1CC2=C(CC1/C=N/NC(N)=S)C(C)(C)CCC2 (stereo not given),21.2%
8,CC1(C)CC(=O)c2c(n(S(=O)(=O)c3ccccc3)c3ccc(NS(=O)(=O)c4ccccc4)cc23)C1,13.1%
9,CC(C)Oc1ccc(CN2CCC(n3nccc3NC(=O)c3cccnc3)CC2)cc1,-35.7%
10,O=C(NCCOCc1ccc(Cl)cc1)c1ncn[nH]1,33.3% (active)
11,Brc1c(CSc2nncc3ccccc23)nc2ccccn12,1.67%
12,COc1ccc2c(C)cc3nnnn3c2c1,-7.11%
13,Cc1ccc(Nc2nc(N3CCOCC3)nc(N3CCOCC3)n2)cc1Cl,-104%
14,CCOC(=O)c1cnc(Nc2nc3ccccc3o2)nc1CSC(=S)N1CCCCC1,-97.9%
15,C=CCOc1nc2c(c(=O)n(C)c(=O)n2C)n1Cc1ccc(Cl)cc1Cl,-18%
16,COc1ccccc1CCNC(=O)C(=O)NCCC1CCCCN1S(=O)(=O)c1cccs1 (stereo not given),-17.3%
17,O=C(Nc1cccc(S(=O)(=O)Nc2ccc(Cl)cc2)c1)c1ccc2c(c1)OCCO2,-22.2%
18,CN(c1ccc2nc3ccccc3c(=O)n2n1)C1CCCCC1,101% (active)
19,O=C1/C(=C/c2ccc(F)cc2)SC(=S)N1NS(=O)(=O)c1ccccc1,12.4%
20,c1ccc(-n2nnnc2N2CCOCC2)cc1,-14.5%
21,CC(=O)c1c(C)[nH]c(C(=O)OCC(=O)Nc2sc3c(c2C#N)CCCC3)c1C,-44.3%
22,CCOc1cccc(/C=N/NC(=S)NCCN2CCOCC2)c1O,-21.9%
